Test results taken from PubChem BioAssay (NCI).
Several values for one entry are separate records, joined by “and”; a condition that tells them apart may be missing. Equal values may be shown once. About 79,000 compounds went through this panel and 15% of them were active in at least one assay; those are over-represented in the sample as a whole. A number with no mark means an inactive call. Activity calls are given as the source filed them. Cut-off read from the data, not from the text of the source: active = growth inhibition above about 70%; inactive = the rest. *1 amine or outer side, *2 acyl side, *3 side chain or, on linkers, in order; H or OH if unused. Where a SMILES comes first, the peptide text is derived from it. Bridges are numbered along the chain shown (N, C = ends). Roman numbers before positions name the chains, in order. [ ]: non-standard residue; d: D form. The star is where a group is joined. Actinocin(9to1) = Cc1c2oc3c(C)ccc(C(=O)[*:1])c3nc-2c(C(=O)[*:2])c(N)c1=O; NMeY = CN[CH](Cc1ccc(O)cc1)C(=O)O; Boc = CC(C)(C)OC(=O)*; Bn = c1ccc(C*)cc1; Sar = CNCC(=O)O

Legend:
[1] = NCI Yeast Anticancer Drug Screen. Data for the rad50 strain (AID 155);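 note: 0% = growth of vehicle-only cultures of the same strain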; conditions: S. cerevisiae rad50 strain growth inhibition; at 50.0 µM; active compounds read high
How it was run: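 Vehicle-treated cultures provide the reference for the growth inhibition reported for compound-exposed, repair-deficient yeast.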

[2] = NCI Yeast Anticancer Drug Screen. Data for the mec2-1 strain (AID 157); conditions: S. cerevisiae mec2-1 strain, at 50.0 µM, active compounds read high
How it was run: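 Test agents were screened against the mec2-1 yeast strain, with defined DNA repair or cell cycle alteration. Growth was scored as inhibition against vehicle-only controls.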

[3] = NCI Yeast Anticancer Drug Screen. Data for the sgs1 mgt1 strain (AID 161);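 note: 0% = growth of cultures given vehicle only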; conditions: S. cerevisiae sgs1 mgt1 strain, at 50.0 µM, active compounds read high
How it was run: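 Read-out: growth inhibition vs vehicle controls. Cells: mutant yeast strain deficient in DNA damage repair.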

[4] = NCI Yeast Anticancer Drug Screen. Data for the cln2 rad14 strain (AID 165);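 note: 0% = growth equal to vehicle treated cultures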; conditions: S. cerevisiae cln2 rad14 strain, at 50.0 µM, active compounds read high
How it was run: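 Growth of compound-exposed yeast (cln2 rad14 genotype) measured and expressed as inhibition relative to vehicle.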

[5] = NCI Yeast Anticancer Drug Screen. Data for the bub3 strain (AID 167); conditions: S. cerevisiae bub3 mutant strain, at 50.0 µM, active compounds read high
How it was run: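 Mutant yeast screening strain plus compound; vehicle-treated cultures serve as the 0% inhibition reference.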

[6] = NCI Yeast Anticancer Drug Screen. Data for the mlh1 rad18 strain (AID 175); conditions: S. cerevisiae mlh1 rad18 strain growth inhibition; at 50.0 µM; active compounds read high
How it was run: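 In this whole-cell yeast screen, a strain with altered DNA damage repair is challenged with compound, and its growth is measured against matched vehicle-treated controls.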

SMILES | growth inhibition [1] | growth inhibition [2] | growth inhibition [3] | growth inhibition [4] | growth inhibition [5] | growth inhibition [6]
O=C1OC(c2ccccc2)=N/C1=C\c1ccccc1O | -4.65% and -9.75% | -13.2% and -16.3% | -0.2% and -1.3% | 2.6% and 7.3% | -1.7% and -13.6% | -21.1% and -0.55%
CNC(=O)C(CC(C)C)NC(=O)C(C)NC(=O)C(Cc1ccc(OCc2ccccc2)cc1)NC(=O)C(COCc1ccccc1)NC(=O)OC(C)(C)C (stereo unspecified) (Boc-S(Bn)Y(Bn)AL-NHMe; configuration not given here) | -7.2% and -29.6% | -17.5% and -21.1% | -20.1% and -17% | 17.1% and 6.9% | 25% and -1.35% | 1.1% and -0.25%
O=[N+]([O-])c1ccccc1S(=O)(=O)Oc1ccccc1 | 10.1% and 54.7% | 2.5% and -9.2% | 5.45% and 46.3% | -12.9% and 1% | -8.65% and -14.5% | 5.25% and 32.4%
CC(=O)NC(C(=O)O)=C(C)C | -9.2% and 18% | -7.55% and -6.25% | -1.45% and 13.9% | -16.9% and 16.8% | 7.95% and 2.25% | -5.2% and 27.9%
CCCN=C(N)C(N)=NCCC (tested in a mixture with another compound) | 0.4% and 6.5% | -3.95% and 7.35% | 9% and 26.4% | -21.4% and 7.55% | 12.6% and 3.75% | 6.65% and 10%
Cc1c2oc3c(C)ccc(C(=O)NC4C(=O)NC(C(C)C)C(=O)N5CCCC5C(=O)N(C)CC(=O)N(C)C(Cc5ccc(O)cc5)C(=O)OC4C)c3nc-2c(C(=O)NC2C(=O)NC(C(C)C)C(=O)N3CCCC3C(=O)N(C)CC(=O)N(C)C(Cc3ccc(O)cc3)C(=O)OC2C)c(N)c1=O (stereo unspecified) (I: TVP[Sar][NMeY] / II: TVP[Sar][NMeY]; ester I:1-I:C, II:1-II:C; linker I:N-II:N via Actinocin(9to1); configuration not given here) | -11.3% and -12.8% | 0.3% and 1.3% | -3.65% and -1.8% | 4.7% and 26.5% | -8.7% and 0.35% | -25.1% and -32.2%
Cc1ccc(S/C=C/C(=O)O)cc1 | -3% and 19.8% | 18.5% and -0.1% | 16.1% and 20.4% | 7.7% and 19.2% | -0.1% and -6.05% | 20.6% and 5.45%
COc1cc([N+](=O)[O-])c(S(=O)(=O)O)cc1N | -7.95% and 30.1% | 22.8% and 6.65% | -11.8% and -0.8% | -23.7% and 16.8% | 7.2% and 16.3% | -0.75% and 38.9%
CCSC(SCC)C(OC(C)=O)C(OC(C)=O)C(COC(C)=O)OC(C)=O (stereo unspecified) | -2.1% and -16.1% | -2.3% and -2.8% | 8.1% and 4.4% | -40% and -18.2% | -7.25% and -3.55% | 16.6% and 10.9%
CCCCNC(=S)NCCCC | -6.45% and -1.4% | 9.9% and 8% | -11% and 19.2% | -32% and -17.5% | 1.15% and -4.35% | -2.4% and 17.3%
O=C(O)/C=C/C=C/C(=O)O | -5.1% and 14.2% | -4.45% and -10.2% | -3.8% and -1.95% | 7.8% and -17.9% | -0.8% and -14.6% | -10.6% and 2.75%
O=C(CC(=O)Nc1ccccc1)Nc1ccccc1 | -3.55% and 32.1% | -21% and 0.2% | -5.95% and 23.4% | 8.5% and 5.5% | -28.6% and -1.65% | -5.55% and 20.8%
ClCC(CCl)(CCl)CCl | 24.6% and 1.15% | 6.95% and -12.9% | 13.4% and 7.95% | 6% and 20.1% | 12.3% and -0.2% | 5.85% and 1.45%
CCCCc1c(C)[nH]c(=S)[nH]c1=O | -6.15% and 5.3% | -14.8% and -14.1% | -4.35% and 0.4% | -6.1% and 13.2% | -0.05% and 15% | -5.45% and 2%
Nc1ccc2ccc(O)cc2c1 | 24.8% and 29.8% | -0.5% and 8.5% | 24.9% and 16.8% | 21.8% and -22.2% | 13.6% and 25.8% | 19% and 24.6%
CCCCCCCCCCCCCCCC[N+](C)(C)CCOC(C)=O | 99.2% (active) and 99% (active) | 99.5% (active) | 99.5% (active) | 98.9% (active) and 98.8% (active) | 99.2% (active) and 99.3% (active) | 99.5% (active) and 99.4% (active)
CCC(C(=O)O)c1ccccc1 (stereo unspecified) | 10.7% and 12.6% | 5.4% and 3.95% | 9.4% and 1.25% | -12.2% and -29.8% | -19.6% and -1.9% | 22.4% and 2.4%
CC(C)(C)OC(=O)N1CCCC1C(=O)O (stereo unspecified) | -2% and 4.9% | -22.3% and 2.55% | 3.05% and 3.8% | 6.05% and -24.8% | 11.6% and -5.25% | 2.45% and 4.55%
OCCCc1ccncc1 | -6.05% and -8.55% | -4.65% and -4.7% | 2.9% and 4.75% | 8.7% and -7.9% | 3.25% and -0.55% | 12.2% and 7.85%
OCC(O)C(O)C1OC(O)C(O)C(O)C1O (stereo unspecified) | 1.1% and -15.8% | 0.45% and -15.2% | 3.1% and -4.25% | -8.25% and -17.1% | 0.25% and -1.65% | 7.85% and -7.65%
NC(N)=N/N=C(/C=N/N=C(N)N)C(O)C(O)CO (stereo unspecified) | -11% and -10.4% | -1.95% and -8.1% | -7.6% and 3.3% | -39.3% and -17.4% | -18.1% and -13.7% | -20.4% and -19.9%
